Source: ChEMBL document CHEMBL3988442, “University of Dundee, Small-Polar-MMV Screening Library” (2021)
Out of some 38,000 compounds screened, about 1,200 (3.2%) showed an effect of 50% or more. The median lay at about -58%. For the sample, strong results were picked, then their nearest neighbours and some compounds at random.

Each molecule was assayed on Plasmodium falciparum (assay: Calibr Malaria Delayed Death Assay SOP). Details: concentration 4.99e-06 (unit not given; other assays of the set use mol/L).
Type: functional, organism-based
Set-up: scale not given: in the data most compounds retested in dose-response had high values
`CCN(CC1CCCN(CCc2cccc(OC)c2)C1)C(=O)CSC` (stereo not drawn) was tested, and the “Percent Effect” value was 19.02%.
`CCCc1nc2c(c(C)c(C)n2CCN(C)C)c(N)c1CC` was tested, and the “Percent Effect” value was 89.53%.
`CC(C)[C@@H]1CN(C(=O)CN(C)Cc2ccccc2)C[C@H]1C(=O)O` was tested, and the “Percent Effect” value was -22.97%.
In the case of `CN(C)C1(CNc2ncc(Br)cn2)CCOCC1`, the “Percent Effect” value is reported as 27.48%.
With `c1nc(N2CCc3[nH]cnc3C2)c2cc[nH]c2n1` the “Percent Effect” value was -49.27%.
In the case of `CN(C)CCO[C@H]1CN(C(=O)c2ccc(C#N)cc2)[C@@H]2COC[C@H]12`, the “Percent Effect” value is reported as -51.41%.
For `O=C(CSC1CCc2ccccc2NC1=O)NCc1ccccc1` (stereo not drawn), the “Percent Effect” value was -28.24%.
`CC(C)NC(=O)CN1CCCNCC1` was tested, and the “Percent Effect” value was -82.69%.
In the case of `CC(=O)N(C)Cc1ccccc1NC(=O)c1ccccc1C`, the “Percent Effect” value is reported as -129.3%.
With `COCCNC(=O)NCc1cccc(-n2ccnc2)c1` the “Percent Effect” value was -31.59%.
`CC1CCCN(CCCNC(=O)Cc2csc(-c3ccoc3)n2)C1` (stereo not drawn) was tested, and the “Percent Effect” value was 9.027%.
For `Cc1ccc(-c2cn[nH]c2C2CCCN(c3ncccn3)C2)cc1` (stereo not drawn), the “Percent Effect” value was -2.919%.
For `CN1CCN(c2ccc(F)cc2C(N)=O)CC1`, the “Percent Effect” value was -109.6%.
`Clc1snnc1CN1CCCCC1Cn1cccn1` (stereo not drawn) was tested, and the “Percent Effect” value was -105.5%.
With `Cc1cnn(CCCNC(=O)NCCS(=O)(=O)Nc2ccccc2)c1` the “Percent Effect” value was -111.9%.
For `CCOCc1nc(N2CCCC2)sc1C(=O)NCc1ccco1`, the “Percent Effect” value was -71.71%.
With `Cc1cc(CN2CCN(C(=O)C(C(C)C)n3cncn3)CC2)no1` (stereo not drawn) the “Percent Effect” value was -20.49%.
With `CCN(CC)CCn1cnc(-c2ccccc2)c1-c1cnn(CC)c1` the “Percent Effect” value was 18.58%.
For `O=C(O)C(F)(F)F.O=C(c1ccco1)N1C[C@H]2CCCN(Cc3ccc(F)cc3)[C@H]2C1`, the “Percent Effect” value was -36.52%.
In the case of `Cc1noc(CN2CCCC(Cn3nc(C)nc3C)C2)n1` (stereo not drawn), the “Percent Effect” value is reported as -86.57%.
In the case of `COc1ccc(CN2CCC3(CC2)CC(c2cccnc2)CO3)cc1.O=C(O)C(F)(F)F.O=C(O)C(F)(F)F` (stereo not drawn), the “Percent Effect” value is reported as -68.03%.
In the case of `O=C(NCC1CCOCC1)c1cc(-c2ccc3c(c2)CCO3)n[nH]1`, the “Percent Effect” value is reported as -4.569%.
For `Cc1cccc(C(C(=O)N2CC(Oc3ccccc3F)C2)N(C)C)c1` (stereo not drawn), the “Percent Effect” value was -1.988%.
For `COCC(c1ccccn1)N(C)C(=O)c1cc(-c2ccccc2O)n[nH]1` (stereo not drawn), the “Percent Effect” value was -47.61%.
For `CN1C[C@H]2N(c3ncccn3)CCC[C@@]2(C(=O)NCC2CC2)C1.O=C(O)C(F)(F)F`, the “Percent Effect” value was -55.87%.
`Cc1cc(NC(=O)C(C#N)Cc2cnn(C)c2C)no1` (stereo not drawn) was tested, and the “Percent Effect” value was -0.6706%.
With `CN1CCN(CCCOc2ccccc2CN2C[C@H]3CC[C@H]2C3)CC1` the “Percent Effect” value was 15.78%.
In the case of `Cc1ccc(N2CCC3(CCC(=O)N3Cc3ccncc3)CC2)nn1.O=C(O)C(F)(F)F`, the “Percent Effect” value is reported as -132.1%.
With `O=C(O)C(F)(F)F.OCCN1CCC2(CCc3cc(-c4ccoc4)ccc32)CC1` the “Percent Effect” value was 60%.
For `CCCN(C(=O)CN1CCn2c(nnc2C2CC2)C1)C1=CCCCC1`, the “Percent Effect” value was -109.1%.
With `O=C(O)C(F)(F)F.O=c1cccnn1CC1CN(CC2CCCC2)Cc2nccn2C1` (stereo not drawn) the “Percent Effect” value was -25.12%.
With `Cc1cc(N2CCC(c3ncc[nH]3)CC2)nc(N)n1` the “Percent Effect” value was -29.26%.
With `Cc1cc(CN(C)C(=O)c2ccc(OCC(F)(F)F)nc2)no1` the “Percent Effect” value was -117.9%.
For `NC(=O)N1CCCC(C(=O)NCc2ccccc2OC(F)(F)F)C1` (stereo not drawn), the “Percent Effect” value was -135.5%.
For `NC(=O)C1CCN(CCCNC(=O)Nc2nccs2)CC1`, the “Percent Effect” value was -52.35%.
For `CC(CC(=O)c1ccco1)NC(=O)c1ccon1` (stereo not drawn), the “Percent Effect” value was -111.2%.
In the case of `CO[C@H]1CCN(c2ncc(F)cn2)[C@@H]2CN(Cc3ccco3)C[C@H]12.O=C(O)C(F)(F)F.O=C(O)C(F)(F)F`, the “Percent Effect” value is reported as 62.54%.
In the case of `CNS(=O)(=O)C1CCN(c2cc(C(C)C)nc(C(C)C)n2)C1` (stereo not drawn), the “Percent Effect” value is reported as -29.56%.
With `CNC(=O)c1ccc(CNC(=O)c2ccc(Cl)cc2F)cc1` the “Percent Effect” value was -28.69%.
With `CCNC(=O)c1ccnc(CC2COc3c(cccc3OC)C2)c1` (stereo not drawn) the “Percent Effect” value was -85.49%.
For `CN(Cc1ncc(C(C)(C)C)o1)C1CCCN(c2cccnn2)C1` (stereo not drawn), the “Percent Effect” value was -55.67%.
For `CC(C)N1CCC2(CC1)C(=O)N(c1cccnc1)c1c(F)cccc12.Cl`, the “Percent Effect” value was 48.28%.
`Cc1nc(CNC(=O)Nc2cc(F)ccc2OC(F)F)no1` was tested, and the “Percent Effect” value was -136.5%.
In the case of `CC(=O)N1CCC2(CC1)c1ncc(-c3ccc(F)cc3)n1CCN2C`, the “Percent Effect” value is reported as -51.39%.
In the case of `CN(C)CCN1CCN(Cc2cccc(C#N)c2)Cc2cccnc21.O=C(O)C(F)(F)F.O=C(O)C(F)(F)F.O=C(O)C(F)(F)F`, the “Percent Effect” value is reported as 65.04%.
For `O=C(NCc1ccco1)[C@@H]1CCO[C@@H]2CCN(c3ncccn3)C[C@H]21.O=C(O)C(F)(F)F`, the “Percent Effect” value was -31.43%.
For `COc1ccc(CN2CC[C@H](c3nnc(-c4ccco4)o3)C2)cc1`, the “Percent Effect” value was -19.38%.
In the case of `COc1ccc(CN2CC(O)CN(C(=O)OCC(C)C)CC2=O)cc1` (stereo not drawn), the “Percent Effect” value is reported as -72.03%.
`c1ccn2c(C3CCCN(c4ncnc5c4CCNC5)C3)nnc2c1` (stereo not drawn) was tested, and the “Percent Effect” value was 74.94%.
For `CNC(=O)N(C)CC1(c2ccc(Br)cc2)CC1`, the “Percent Effect” value was -138.2%.
In the case of `CN(C)C(=O)CO[C@H]1CN(Cc2ccc3c(c2)OCO3)[C@@H]2COC[C@H]12.O=C(O)C(F)(F)F`, the “Percent Effect” value is reported as -65.25%.
For `CC(NCC1CCN(CCO)CC1)c1ccc(OC(F)(F)F)cc1` (stereo not drawn), the “Percent Effect” value was 93.49%.
In the case of `COc1ccccc1N1CCC(CNCc2cccc(O)c2)C1` (stereo not drawn), the “Percent Effect” value is reported as 55.7%.
With `COc1cccc(CC(=O)N2CCCSCC2CN2CCCC2)c1` (stereo not drawn) the “Percent Effect” value was 54.27%.
In the case of `CCC[C@H]1CN(c2nc(CO)cs2)C[C@@H]1NC(=O)C1CCC1`, the “Percent Effect” value is reported as 1.552%.
For `CC(C(=O)NCC1CCCCC1)S(=O)(=O)Cc1csc(-c2cccs2)n1` (stereo not drawn), the “Percent Effect” value was -110.5%.
In the case of `COCCN(Cc1nc2c(cnn2C)c(=O)[nH]1)C(C)c1ccccc1` (stereo not drawn), the “Percent Effect” value is reported as -89.75%.
In the case of `CCC(C)N(Cc1ccc(C)cc1)Cc1c[nH]c(C)n1` (stereo not drawn), the “Percent Effect” value is reported as 77.78%.
`O=C(O)C(F)(F)F.O=C(O)C(F)(F)F.c1cncc(C2COC3(CCN(Cc4ccsc4)CC3)C2)c1` (stereo not drawn) was tested, and the “Percent Effect” value was 12.38%.
`CC(=O)N1CCCC1c1cccc(Cc2ccccc2Cl)n1` (stereo not drawn) was tested, and the “Percent Effect” value was -62.89%.
For `CCOCCNC(=O)c1cccnc1Sc1cc(OC)ccc1OC`, the “Percent Effect” value was -83.15%.
`CN(C)CC1CSCCCN1S(=O)(=O)Cc1ccc(C(F)(F)F)cc1` (stereo not drawn) was tested, and the “Percent Effect” value was 9.215%.
For `CC(Nc1nc(-c2ccncc2)nc2c1CCNC2)c1ccccc1` (stereo not drawn), the “Percent Effect” value was 70.67%.
In the case of `Fc1ccc(CC2CCN(Cc3cscn3)CC2)cc1`, the “Percent Effect” value is reported as 50.2%.
In the case of `Cc1nc(CC2CCCN(Cc3nc(N)c4ccccc4n3)C2)no1` (stereo not drawn), the “Percent Effect” value is reported as 18.93%.
In the case of `CN1CCCc2c1nc1c(c2N)CCCC1.O=C(O)C(=O)O`, the “Percent Effect” value is reported as 75.22%.
In the case of `COc1ccc(CNc2c(N3CCN(C)CC3)c(=O)c2=O)cc1`, the “Percent Effect” value is reported as -162.8%.
With `CCCSc1nn(CCN(C)C)c2nc3sc(C)c(CC)c3c(=O)n12` the “Percent Effect” value was 46.83%.
In the case of `N#Cc1ccc(NCc2cccc(OCC3CCCO3)c2)nc1` (stereo not drawn), the “Percent Effect” value is reported as -77.93%.
`Cc1cc(NC(=O)N2CCCC2C(C)(C)O)c2ncccc2c1` (stereo not drawn) was tested, and the “Percent Effect” value was -22.81%.
With `CN(C)c1cc(C(=O)Nc2cccnc2N2CCSCC2)ccn1` the “Percent Effect” value was -48.21%.
`CC(C)c1nc2c(n1C)CCN(CC(=O)Nc1ccc(Cl)cn1)C2` was tested, and the “Percent Effect” value was -37.81%.
With `Cc1cc(CNC(=O)NCC(O)c2cccc(F)c2)no1` (stereo not drawn) the “Percent Effect” value was -84.11%.
For `Cc1cccc(C(C(=O)NCC2(O)CCCCC2)N(C)C)c1` (stereo not drawn), the “Percent Effect” value was -49.85%.
In the case of `Cc1ccccc1CS(=O)(=O)NCCCN1CCCC1`, the “Percent Effect” value is reported as 22.31%.
With `Cn1cc(CN2CC3(CCN(Cc4ccsc4)C3)C2)cn1` the “Percent Effect” value was -1.772%.
With `COc1ncccc1C(Cc1ccsc1)NC(=O)Cn1cccnc1=O` (stereo not drawn) the “Percent Effect” value was -43.2%.
`O=C(c1cnc(C2CC2)nc1O)N1CCN(Cc2ccccc2F)CC1` was tested, and the “Percent Effect” value was -42.64%.
`Cn1cccc1C(=O)N1CCCn2nc(CCC(=O)NC3CC3)cc2C1` was tested, and the “Percent Effect” value was -14.31%.
For `Cn1cc(C2CC(=O)NC23CCN(C(=O)C2CC=CC2)CC3)cn1` (stereo not drawn), the “Percent Effect” value was -79.79%.
With `CCc1nc(C(=O)N2CCN(C)c3ccccc32)c[nH]1` the “Percent Effect” value was -108.8%.
With `CCS(=O)(=O)N1CCC2(CCN(Cc3nccs3)CC2)CC1.O=C(O)C(F)(F)F` the “Percent Effect” value was -47.71%.
In the case of `COCC(=O)N1CCC(Oc2cccc(C)c2)CC1`, the “Percent Effect” value is reported as -129.3%.
For `O=C(c1cccc(CO)n1)N1CCCC1c1nc2cc(F)ccc2[nH]1` (stereo not drawn), the “Percent Effect” value was -67.52%.
For `CCN(CC)Cc1ccc(C(=O)NC2CCc3cc(F)ccc32)o1` (stereo not drawn), the “Percent Effect” value was 13.89%.
In the case of `CN(C)C(=O)c1nn(C)c2c1CN(Cc1cccs1)C2.O=C(O)C(F)(F)F.O=C(O)C(F)(F)F`, the “Percent Effect” value is reported as -31.31%.
`CC(NCc1ccc(C(N)=O)cc1)c1ccc(Cl)c(Cl)c1.Cl` (stereo not drawn) was tested, and the “Percent Effect” value was 4.882%.
In the case of `NC(=O)C(NC1CCN(CC2CCCCC2)CC1)c1ccccc1` (stereo not drawn), the “Percent Effect” value is reported as -76.74%.
`CS(=O)(=O)NC1CC2(CCN(CC3CC3)CC2)Oc2ccccc21.O=C(O)C(F)(F)F` (stereo not drawn) was tested, and the “Percent Effect” value was -15.02%.
With `CCN(CC)CC1CN(CCc2ccccc2)Cc2nccn2C1.O=C(O)C(F)(F)F.O=C(O)C(F)(F)F` (stereo not drawn) the “Percent Effect” value was 57.03%.
In the case of `COc1ccc(-n2cccn2)c(CN2CCOCC(CN(C)C)C2)c1` (stereo not drawn), the “Percent Effect” value is reported as 78.01%.
With `CNc1cc(C)nc(-c2cc(NC3CCNCC3)nc3[nH]ccc23)n1` the “Percent Effect” value was -52.32%.
In the case of `Cc1csc(C2(NC(=O)CCNC(=O)C(C)(C)C)CCCC2)n1`, the “Percent Effect” value is reported as -41.74%.
In the case of `Cc1cc(CC(C)Nc2nc(-c3cccnc3)nc3c2CNC3)[nH]n1` (stereo not drawn), the “Percent Effect” value is reported as -0.4892%.
For `Clc1cccc(CNC2CCN(CCc3ccncc3)CC2)c1`, the “Percent Effect” value was 91.89%.
`Cc1ccc(CNC(=O)c2cc(C)n(C)n2)o1` was tested, and the “Percent Effect” value was -43.25%.
For `COc1ccc(NC(=O)c2nc(C)sc2C)cn1`, the “Percent Effect” value was -37.98%.
With `Cc1csc2ncnc(N3CCCC(Cn4cc(C(C)(C)O)nn4)C3)c12` (stereo not drawn) the “Percent Effect” value was -82.82%.
For `CC(C)[C@@H](N)C(=O)NCc1cccnc1N1CCc2ccccc2C1`, the “Percent Effect” value was 28.21%.
In the case of `CC(C)N(CC1CCCN(Cc2ccon2)C1)C(=O)OC(C)(C)C` (stereo not drawn), the “Percent Effect” value is reported as -9.372%.
With `Cc1nc(N2CCN(C)CC2)ncc1C(=O)N1CCCCCC1` the “Percent Effect” value was -28.58%.
In the case of `COc1ccc(C(C)NC(=O)N2CCNC(=O)CC2)cc1F` (stereo not drawn), the “Percent Effect” value is reported as -89.17%.
In the case of `N#Cc1cc(C#N)c(SCC(=O)NCc2ccc(F)cc2)nc1N`, the “Percent Effect” value is reported as -76.83%.
